Compound activity as filed in PubChem.
FLuc counter: inhibits or activates purified firefly luciferase, miR-21 counter-screen; 360,000 compounds, 6.9% hits; AID 588342; P08659; purified FLuc, Km substrates, luminescence inhibition; Potency, µM (doses to about 57.5 µM), for inactives: at the top dose activity change, negative = inhibition, usual class: inhibitors;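 note: plate controls were vehicle for no effect and reference inhibitor for full effect; nearly all actives have a fitted effect of over 55% in size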
Target sequence (P08659 whole entry, looked up): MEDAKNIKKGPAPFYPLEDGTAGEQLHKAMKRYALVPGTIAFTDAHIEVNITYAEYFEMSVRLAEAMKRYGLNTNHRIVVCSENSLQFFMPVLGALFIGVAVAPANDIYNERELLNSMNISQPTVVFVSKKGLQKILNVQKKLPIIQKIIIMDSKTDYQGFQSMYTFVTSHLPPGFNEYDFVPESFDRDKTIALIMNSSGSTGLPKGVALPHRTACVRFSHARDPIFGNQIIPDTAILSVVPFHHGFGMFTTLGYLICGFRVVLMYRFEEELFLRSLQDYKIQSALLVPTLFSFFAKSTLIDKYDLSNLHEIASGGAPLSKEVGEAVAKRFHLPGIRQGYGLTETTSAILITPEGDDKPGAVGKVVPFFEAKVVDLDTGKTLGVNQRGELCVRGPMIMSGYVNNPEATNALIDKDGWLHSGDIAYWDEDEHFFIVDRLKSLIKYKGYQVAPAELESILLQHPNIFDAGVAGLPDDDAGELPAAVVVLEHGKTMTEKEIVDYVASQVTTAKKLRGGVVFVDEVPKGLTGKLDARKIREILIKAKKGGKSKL
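Purified P. pyralis luciferase (10nM final) with 10uM D-luciferin and 10uM ATP (Km levels) in 50mM Tris acetate pH 7.5, 10mM Mg acetate, 0.01% Tween-20, 0.05% BSA; qHTS 6-point titration, ~60 µM downward; luminescence read.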
Rab9 prom act: activates the Rab9 promoter. Huh7 Rab9 promoter-luciferase reporter, luminescence, 24 h. Potency, µM (highest dose often 9.22 µM), for the others: at the top dose activation, negative = inhibition, most hits filed as activators. 320,000 compounds, 2.8% hits; note: % of control where 0% means no effect; nearly all actives have a fitted effect of over 60% in size
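Stable Rab9-luc Huh7, 1500 cells/well, 2 h settle; cmpd in DMSO, 24 h, 37 °C/5% CO2; luciferase reagent 10 min RT; luminescence.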
SMN2 splice enh: enhancers of SMN2 splice variant expression; AID 1458; HEK293 SMN2-luciferase splicing reporter, luminescence, 30-36 h; 210,000 compounds, 2.8% hits; Potency, µM (highest dose often 46.1 µM), inactives show at the highest dose activity change, positive = activation, hits mostly activators; note: % of control where 0% means no effect; nearly all actives have a fitted effect of over 55% in size
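qHTS luciferase splicing reporter: luminescence rises when SMN2 exon 7 is included in transfected HEK293 cells. Compound exposure lasted 30-36 h at 37C, with 4.5 mM final sodium butyrate as control, followed by a ONE-Glo read.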
ELG1 genotoxic: genotoxicity induction in ELG1-luciferase HEK293T cells | HEK293T ELG1-luciferase reporter, luminescence, 16 h | AID 504466 | 330,000 compounds, 1.3% hits | Potency, µM (highest dose often 46 µM), inactives show at the highest dose activity change, positive = activation, actives largely listed as activators; note: % of control where 0% means no effect; nearly all actives have a fitted effect of over 60% in size
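16 hr compound incubation (37 °C, 5% CO2) of HEK293T cells carrying luciferase-tagged ELG1; luciferase then measured by ONE-Glo luminescence after 30 min at RT.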
NPC1 prom act: activates the NPC1 promoter | Huh7 NPC1 promoter luciferase reporter, 24 h | Potency, µM (titrated, usually from 9.22 µM), inactives show at the highest dose activation, most hits filed as activators | 320,000 compounds, 2.4% hits; note: % of control where 0% means no effect; nearly all actives have a fitted effect of over 60% in size
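Quantitative HTS used a cell-based reporter: Huh7 cells stably bearing the NPC1 promoter upstream of luciferase were treated with compounds for 24 h, and promoter activation was read as luminescence.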
* marks the source's active call; other numbers are inactive results; ? = inconclusive; . = no result given; [ ] = another dose, or the depositor's remark. This is a sample that favours compounds with a hit; in the whole collection about 7.4% have one here. Calls come from the whole dose curve; as a rule, active = well fitted curve in the direction sought with a large enough effect; inconclusive = small, poorly fitted or top-dose-only effect, or another doubt; inactive = no such curve, though single readings can be large; an effect the other way counts as inactive or inconclusive. Potency is the fitted concentration of half-maximal effect.

SMILES | FLuc counter | Rab9 prom act | SMN2 splice enh | ELG1 genotoxic | NPC1 prom act
COc1ccc(C)c2sc(=NC(=O)c3cccc(N4C(=O)CCC4=O)c3)n(C)c12 | 6.7µM* | ? | . | ? | ?
Cc1ccc(-c2ccc(SCC(=O)NC3CCCC3)nn2)cc1 | ? | 11% | . | -2% | 13%
COc1cc(S(=O)(=O)N2CCN=C2c2ccccc2)ccc1F | 1% | -15% | 11µM* | 2% | -21%
CCCn1c(SC(C)C(=O)NC2CC2)nnc1-c1ccncc1 (stereo not drawn) | -1% | 0% | . | 0% | -6%
COc1ccc(-c2csc(C3=C(O)CN(C(C)C)C3=N)n2)cc1OC | 11µM* | 4% | 7% | ? | -3%
CCC(C)NCC(=O)Nc1ccc(-c2nc3cc(NC(=O)CNC(C)CC)ccc3o2)cc1 (stereo not drawn) | -7% | -2% | ? | -11% | 0%
c1ccc2nc(-c3ccncc3)ccc2c1 | ? | ? | 20% | ? | ?
COc1cc(/C=N/NC(=O)c2sc3nc(C)cc(C)c3c2N)ccc1O | 5.4µM* | -7% | . | 9% | -3%
CC1CC[C@@]2(C(=O)O)CC[C@]3(C)C(=CCC4[C@@]5(C)CCC(O)C(C)(C)C5CC[C@@]43C)C2C1C (stereo partly drawn) | . | . | 11% | . | .
Clc1ccc(-c2nn3c(-c4ccccc4)nnc3s2)cc1 | -2% | -9% | -26% | -2% | -21%
COc1ccc(/C=C2/SC(=O)N(CCC(=O)Nc3ccccc3)C2=O)cc1OC | 5% | 5% | -27% | ? | -1%
CCOc1cc(S(=O)(=O)NCCCN2CCOCC2)ccc1F | -1% | 3% | . | -1% | -4%
Oc1csc(Cc2nc(-c3ccc4ccccc4c3)cs2)n1 | ? | 2.8µM* | ? | ? | ?
CN(C)S(=O)(=O)NCCNc1ccc(C(F)(F)F)cc1[N+](=O)[O-] | 19µM* | 2% | 6% | 3% | -4%
Cc1ccccc1NC(=O)c1c(C)oc2ccc(O)c(CN3CCCCCC3)c12 | -4% | . | -13% | . | .
O=C(COc1ccc2ccccc2c1)NC1CC1 | 17µM* | ? | -14% | 17% | 11%
CNC(=O)COc1ccc(NC(=O)CCn2nc(-c3ccc(C)cc3)c3ccccc3c2=O)cc1 | 6% | . | 11% | . | .
c1ccc(CCNc2nc3ccccc3s2)cc1 | 19µM* | ? | -12% | ? | ?
CC(C)(C)NC(=O)c1cccc(NC(=O)CSc2ccc(Cl)cc2)c1 | 11µM* | -6% | -18% | -4% | 1%
O=C(/C=N/NC(=O)c1ccc(Cl)cc1Cl)c1ccccc1 | 2.7µM* | ? | . | 12% | 21%
c1ccc(-c2noc(COc3ccc4c(c3)OCO4)n2)cc1 | 2.1µM* | 2.8µM* | 14µM* | 9.2µM* | 4µM*
O=C(Nc1nc2ccccc2[nH]1)c1ccccc1[N+](=O)[O-] | ? | 20% | 13µM* | 15% | ?
Cc1cc(C)cc(NC(=O)CCS(=O)(=O)c2ccc3c(c2)oc(=O)n3C)c1 | -6% | . | . | . | .
Cc1ccnc(NC(=O)Nc2ccc(F)cc2)c1 | 1.9µM* | 0.56µM* | 13µM* | ? | 1.4µM*
COc1cc(NC(=O)CCc2c(C)[nH]c(=O)c(C#N)c2C)cc(OC)c1 | 0% | -2% | . | 5% | -2%
SMILES | FLuc counter | Rab9 prom act | SMN2 splice enh | ELG1 genotoxic | NPC1 prom act
CCCc1ccc2oc(C(=O)NCCc3cnn(C)c3)c(C)c2c1 | 13µM* | 1.8µM* | . | ? | 3.5µM*
O=S(=O)(Nc1ccc(Br)cn1)c1ccc2ccccc2c1 | -8% | 3% | . | 3% | -5%
COc1cccc(NC(=O)C(C)C)c1 | -3% | -6% | . | 2% | -2%
O=C1C(Cl)=C(NC(=O)c2ccccc2)C(=O)C(Cl)=C1NC(=O)c1ccccc1 | ? | -10% | . | 2% | -9%
C/C=C\C=C/C(=O)Nc1cccc(C2=NOC3(C2)C[C@H](C(N)=O)N(C(=O)Cc2ccc([N+](=O)[O-])cc2)C3)c1 (stereo partly drawn) | 21µM* | 1% | . | 8% | -1%
O=C(NNc1ccccc1)Nc1ccccc1F | 19µM* | -5% | . | 4% | 1%
CC(=O)c1cnc(Nc2ccc(C)cc2)s1 | ? | ? | ? | ? | 23%
COCCN(CCOC)Cc1c(O)ccc2c1O/C(=C\c1ccc(C)o1)C2=O | ? | -2% | . | -1% | -2%
Cc1oc(C(C)(C)C)cc1C(=O)Nc1cccc(/C=C\C(=O)O)c1 | 8.5µM* | 2% | 8% | 9% | 2%
Nc1c(C(=O)N2CCCC2)sc2nc3c(cc12)CCCCCC3 | ? | 4µM* | 14µM* | 14% | 3.2µM*
COc1ccc(/C=C/C(=O)Nc2cc(C)nn2-c2nc3ccccc3[nH]2)cc1 | 1.7µM* | ? | 11µM* | 7% | 4µM*
COc1ccc(-c2nn(-c3ccccc3)cc2/C=C(\C#N)S(=O)(=O)c2ccccc2)cc1OC | -2% | 1% | 2% | 2% | 3%
COc1ccc(CC(=O)Nc2ccc(-c3cn4ccc(C)cc4n3)cc2)cc1 | ? | ? | -5% | 21µM* | ?
O=C(Cc1ccc(Cl)cc1)Nc1cccc(C(=O)Nc2ccccc2C(=O)O)c1 | -19% | -7% | . | 1% | -4%
COc1cc(/C=N/Nc2ccc(C(F)(F)F)cn2)cc(OC)c1O | ? | 1% | 20% | -2% | 2%
O=C(O)c1ccccc1C(=O)Nc1ccc(Oc2ccc3ccccc3c2)cc1 | 27µM* | -3% | . | 3% | -3%
COc1ccc(/C=C2\SC(=Nc3ccccc3)NC2=O)cc1 | 7.6µM* | 4% | . | 7% | -5%
CCOc1ccc(C(=O)Nc2cccc(NC(=O)c3ccc(C(C)(C)C)cc3)c2)cc1Br | 1.5µM* | . | ? | . | .
O=C(Nc1ccc(/C=C/c2nc3ccccc3o2)cc1)c1cccc(C(F)(F)F)c1 | ? | ? | . | ? | 28%
Cc1cccc2nc(-c3cccc(NS(=O)(=O)c4ccccc4)c3)cn12 | ? | . | 1% | . | .
Cc1cc(C(=O)COC(=O)c2cccnc2Cl)c(C)n1CC1CCCO1 (stereo not drawn) | 0.24µM* | ? | 11% | 0.52µM* | ?
c1coc(CNc2nc(-c3cccs3)cs2)c1 | 24µM* | ? | ? | 6% | ?
CCOC(=O)C(CC)n1cnc2c(nnn2-c2ccccc2)c1=O (stereo not drawn) | 2% | -3% | . | 2% | -2%
Cc1ccc(NC(=O)CSc2nc(N)c3cc4c(nc3n2)CCCC4)cc1 | 2.1µM* | 15% | 4% | 1% | 17%
COC(=O)CCC(=O)NC(=S)Nc1ccc(S(=O)(=O)N2CCCC2)cc1 | -1% | -3% | -23% | -2% | -1%
CCc1ccc2occ(CC(=O)Nc3ccc(C)c(C)c3)c2c1 | -16% | . | 100% | . | .
COc1ccccc1N1Cc2ccc(OC)c(OC)c2C1=O | -13% | 2% | . | 5% | 0%
COCCCN=Cc1c(-c2ccccc2)[nH]n(-c2nc3ccccc3s2)c1=O | 15µM* | 1% | . | 1% | -6%
